Tb PYK inh = T. brucei pyruvate kinase inhibition. 410,000 tested, 0.12% active. Potency, µM (titrated, usually from 76.8 µM), usual class: inhibitors. AID 624173. TbPYK enzyme, Kinase-Glo Plus ATP luminescence, 45 min. Q57TT1; active = well fitted curve in the direction sought with a large enough effect; inconclusive = small, poorly fitted or top-dose-only effect, or another doubt; inactive = no such curve, though single readings can be large; an effect the other way counts as inactive or inconclusive; note: nearly all actives have a fitted effect of over 50% in size
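Luminescence from Kinase-Glo Plus, added after a 45-minute room-temperature reaction, served as the end-point read-out. The enzyme and substrate were preincubated with compound before ADP (130 uM final) initiated turnover. Concentration-effect curves came from normalized qHTS data.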
CHX counter-1 = affects cycloheximide protein synthesis inhibition readout, counter-screen; max response, %; 300,000 tested, 12% active; cell reporter, cycloheximide protein synthesis inhibition counterscreen; in the data active = max response mostly above about 13%, no sharp cut-off; inactive = mostly below about 14%; note: read at 38.3 µM for the half of the compounds with a filed dose
SARS PLpro yeast = inhibitors of SARS-CoV papain-like protease in yeast; S. cerevisiae expressing SARS-CoV PLpro, growth rescue; Potency, µM (top dose mostly 32.9 µM), hits mostly activators; 330,000 tested, 0.19% active; AID 485353; note: nearly all actives have a fitted effect of over 55% in size
Shiga toxin inh = Shiga toxin inhibition. Vero cells, Shiga toxin protein synthesis inhibition reporter. inhibition, % at 38.7 µM. 290,000 tested, 9.2% active; in the data active = inhibition mostly above about 28%, no sharp cut-off; inactive = mostly below about 43%
NS1 inh = inhibitors of influenza NS1 protein function; 270,000 tested, 0.4% active; Potency, µM (titrated, usually from 46.1 µM); AID 2326; note: actives are rising curves; nearly all actives have a fitted effect of over 50% in size
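Growth recovery, yeast-based: influenza A NS1 expressed in S. cerevisiae causes slow growth, and suppressors are detected by OD600. The parent strain without NS1 is used as positive control.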
LmPK inh = LmPK (Leishmania mexicana) enzyme inhibition. AID 1721. 290,000 tested, 0.37% active. Potency, µM (top dose mostly 57.5 µM), most hits filed as inhibitors. purified LmPK, Kinase-Glo ATP luminescence, 1 h; active = well fitted curve in the direction sought with a large enough effect; inconclusive = small, poorly fitted or top-dose-only effect, or another doubt; inactive = no such curve, though single readings can be large; an effect the other way counts as inactive or inconclusive
Target sequence (Q27686 whole entry, looked up): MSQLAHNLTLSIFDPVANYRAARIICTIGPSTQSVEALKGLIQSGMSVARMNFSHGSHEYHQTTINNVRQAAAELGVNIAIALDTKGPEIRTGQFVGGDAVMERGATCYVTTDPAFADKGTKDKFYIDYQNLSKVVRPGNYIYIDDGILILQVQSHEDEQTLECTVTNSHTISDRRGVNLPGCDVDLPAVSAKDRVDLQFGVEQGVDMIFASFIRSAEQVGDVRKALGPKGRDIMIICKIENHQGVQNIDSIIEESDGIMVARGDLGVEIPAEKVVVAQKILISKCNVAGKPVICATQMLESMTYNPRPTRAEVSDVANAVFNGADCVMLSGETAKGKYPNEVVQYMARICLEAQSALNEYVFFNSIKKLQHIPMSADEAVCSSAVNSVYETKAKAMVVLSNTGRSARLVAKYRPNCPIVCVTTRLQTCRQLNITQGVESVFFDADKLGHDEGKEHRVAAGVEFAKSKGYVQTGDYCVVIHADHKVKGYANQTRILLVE
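Screened at intermediate enzyme activity to detect both inhibitors and activators: LmPK at 0.1 nM, with a 0.5 nM enzyme column as activation reference. PEP 0.5 mM, ADP 0.1 mM; ATP detected by luminescence after 1 h.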
CHX counter-2 = counter-screen for Shiga toxin inhibitors: cycloheximide protein synthesis block; Cycloheximide counterscreen, protein synthesis reporter, Shiga toxin assay; shares compounds with Shiga toxin inh; Potency, µM (highest dose often 38.3 µM), most hits filed as activators; 510 tested, 3% active
A number is an active result. Shown is part of a subset that was picked to be rich in hits. Unless noted, calls come from the whole dose curve.

Results for COc1ccc(OC2C(=O)N(c3ccc(C)c(C)c3)C2c2ccc(OC)c(OC)c2)cc1 (stereo unspecified) ?
Tb PYK inh: inactive; CHX counter-1: inactive; SARS PLpro yeast: inconclusive; Shiga toxin inh: inactive; NS1 inh: inconclusive; LmPK inh: inactive

Results for CCC(C)c1ccccc1N1CC(C(=O)Nc2cccc(S(=O)(=O)N3CCOCC3)c2)CC1=O (stereo unspecified) ?
Tb PYK inh: inactive; CHX counter-1: inactive; SARS PLpro yeast: inactive; Shiga toxin inh: inactive; NS1 inh: inactive; LmPK inh: inactive

How did CSc1ccc(/C=C(\C#N)C(=O)NC2CCCCC2C)cc1 (stereo unspecified) do in these assays?
Tb PYK inh: inactive; CHX counter-1: inactive; SARS PLpro yeast: inactive; Shiga toxin inh: 26.6; NS1 inh: inactive; LmPK inh: inactive; CHX counter-2: inactive

What do the screens show for `CCOC(=O)N1CCN(C(=O)CCC(=O)c2ccc(OCC)cc2)CC1`?
Tb PYK inh: inactive; CHX counter-1: inactive; SARS PLpro yeast: inactive; Shiga toxin inh: 41.0; NS1 inh: inactive; LmPK inh: inactive; CHX counter-2: inactive

What do the screens show for `CC(C)(C)NC(=O)c1ccc(COc2ccccc2Br)o1`?
Tb PYK inh: inactive; CHX counter-1: inactive; SARS PLpro yeast: inactive; Shiga toxin inh: 34.4; NS1 inh: inactive; LmPK inh: inactive; CHX counter-2: inactive

How did Cc1ccc(/C=C2\SC(=S)N(CC3CCCO3)C2=O)o1 (stereo unspecified) do in these assays?
Tb PYK inh: inconclusive; CHX counter-1: inactive; SARS PLpro yeast: inactive; Shiga toxin inh: inactive; NS1 inh: inactive; LmPK inh: inactive

Results for Cc1nonc1OCCCNc1ccc([N+](=O)[O-])cc1Cl ?
Tb PYK inh: inactive; CHX counter-1: inactive; SARS PLpro yeast: inactive; Shiga toxin inh: 116.0; LmPK inh: inactive; CHX counter-2: inconclusive

Results for CCOc1ccc2nc(NC(=O)CN3CCN(c4ccccn4)CC3)sc2c1 ?
Tb PYK inh: inactive; CHX counter-1: inactive; Shiga toxin inh: 55.7; NS1 inh: inactive; LmPK inh: inactive; CHX counter-2: inactive

How did O=C(CSCc1ccccc1)N1CCN(C(=O)c2ccco2)CC1 do in these assays?
Tb PYK inh: inactive; CHX counter-1: inactive; SARS PLpro yeast: inactive; Shiga toxin inh: 45.9; NS1 inh: inactive; LmPK inh: inactive; CHX counter-2: inconclusive

How did CC(=O)Nc1ccc(NC2=C(Cl)C(=O)c3ccccc3C2=O)cc1 do in these assays?
Tb PYK inh: inactive; CHX counter-1: inactive; SARS PLpro yeast: inactive; Shiga toxin inh: inactive; LmPK inh: inactive

Results for COc1cc(/C=C2/C(=O)c3cccc([N+](=O)[O-])c3C2=O)c(Br)cc1O ?
Tb PYK inh: inconclusive; CHX counter-1: inactive; SARS PLpro yeast: inactive; Shiga toxin inh: 61.1; NS1 inh: inactive; LmPK inh: 14.1µM; CHX counter-2: inconclusive

What do the screens show for `CC(C)(C)S(=O)N1Cc2cc(CO)ccc2[C@@H]1CCO` (stereo partly specified)?
Tb PYK inh: inactive

Results for O=c1[nH]c(=O)n(CCOc2ccc(Cl)cc2)cc1Br ?
Tb PYK inh: inactive; CHX counter-1: inactive; SARS PLpro yeast: inactive; Shiga toxin inh: inactive; NS1 inh: inconclusive; LmPK inh: inactive

How did O=C(O)c1cccc(NC(=O)c2cccc(S(=O)(=O)N3CCCCC3)c2)c1 do in these assays?
Tb PYK inh: inactive; CHX counter-1: inactive; SARS PLpro yeast: inactive; Shiga toxin inh: inactive; NS1 inh: inconclusive; LmPK inh: inactive

What do the screens show for `CCc1c(C)sc2c1CCN(Cc1ccccc1)C2c1ccccc1` (stereo unspecified)?
Tb PYK inh: inactive

What do the screens show for `CCNc1nnc(-c2ccccc2OC)s1`?
Tb PYK inh: inactive; CHX counter-1: inactive; SARS PLpro yeast: inactive; Shiga toxin inh: 72.7; NS1 inh: inactive; LmPK inh: inactive; CHX counter-2: inactive

Results for CC(=O)Nc1ccc(C2(O)COc3ccccc3O2)cc1 (stereo unspecified) ?
Tb PYK inh: inactive; CHX counter-1: inactive; SARS PLpro yeast: inactive; Shiga toxin inh: 131.6; NS1 inh: inactive; LmPK inh: inactive; CHX counter-2: inactive

How did Cc1nn(-c2ccc(C(=O)O)cc2)c(C)c1Oc1ccccc1O do in these assays?
Tb PYK inh: inactive; CHX counter-1: inactive; SARS PLpro yeast: inactive; Shiga toxin inh: inactive; NS1 inh: inactive; LmPK inh: inactive

Results for COc1cc2c(c(OC)c1OC)-c1c(cc(OC)c(OC)c1OC)C[C@](C)(O)[C@@H](C)C2 ?
Tb PYK inh: inactive; CHX counter-1: inactive; SARS PLpro yeast: inactive; Shiga toxin inh: 48.7; NS1 inh: inactive; LmPK inh: inactive; CHX counter-2: inactive

Results for Cc1cc(C(=O)CS(=O)(=O)c2ccc(F)cc2)cc(C)c1O ?
Tb PYK inh: inactive; CHX counter-1: inactive; SARS PLpro yeast: inactive; Shiga toxin inh: 34.2; NS1 inh: inactive; LmPK inh: inactive; CHX counter-2: inconclusive

Results for CC(=O)N1CCN(S(=O)(=O)c2cccc(C(=O)OCC(=O)NCc3ccccc3Cl)c2)CC1 ?
Tb PYK inh: inactive

What do the screens show for `C/C(=N\OC(=O)c1c(-c2c(F)cccc2Cl)noc1C)c1nccs1`?
Tb PYK inh: inactive; CHX counter-1: inactive; SARS PLpro yeast: inactive; Shiga toxin inh: inactive; NS1 inh: inactive; LmPK inh: inactive

How did Cn1cc(Br)c(C(=O)N2CCc3ccccc32)n1 do in these assays?
Tb PYK inh: inactive; CHX counter-1: inactive; SARS PLpro yeast: inactive; Shiga toxin inh: active; NS1 inh: inactive; LmPK inh: inactive; CHX counter-2: inactive

Results for CCOc1cc(/C=C2\SC(=S)N(NS(=O)(=O)c3ccccc3)C2=O)ccc1O ?
Tb PYK inh: inactive; CHX counter-1: inactive; SARS PLpro yeast: inactive; Shiga toxin inh: inactive; NS1 inh: inactive; LmPK inh: inactive

What do the screens show for `O=C(CCC(=O)N1Cc2ccccc2Oc2ncccc21)NCc1cccc(Cl)c1`?
Tb PYK inh: inactive

What do the screens show for `CN(C)S(=O)(=O)Oc1ccsc1C(=O)Nc1ccc(Cl)c(Cl)c1`?
Tb PYK inh: inactive; CHX counter-1: inactive; SARS PLpro yeast: inactive; Shiga toxin inh: 65.6; NS1 inh: inactive; LmPK inh: inactive; CHX counter-2: inactive

How did O=C(NN=Cc1c[nH]c2ccccc12)NN=Cc1c[nH]c2ccccc12 do in these assays?
Tb PYK inh: inactive

How did CC(C)C(=O)SCCCCCCC(=O)Nc1nc(-c2ccccc2)cs1 do in these assays?
CHX counter-1: inactive; Shiga toxin inh: 15.7; CHX counter-2: inactive

What do the screens show for `Cc1ccc(N(CC(=O)NCc2ccco2)C(=O)CCC(=O)Nc2nccs2)c(C)c1`?
Tb PYK inh: inactive; CHX counter-1: inactive; SARS PLpro yeast: inactive; Shiga toxin inh: 27.2; NS1 inh: inactive; LmPK inh: inactive; CHX counter-2: inactive

What do the screens show for `Cc1c(Cl)cccc1NC(=O)N1CCN(Cc2cc(=O)n3nc(-c4ccccc4F)sc3n2)CC1`?
Tb PYK inh: inactive
